# In PubChem BioAssay AID624494 (National Center for Advancing Translational Sciences (NCATS), 2012):
# Active and inactive are the calls of the source.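 Rule for the calls: active = D2 binding constant Ki of 1000 nM or lower when displacing the radioligand; inactive = the rest.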
# Biological target: D(2) dopamine receptor (Homo sapiens) (UniProt P14416)
# Assay: HTS Assay for Allosteric Antagonists of the Human D2 Dopamine Receptor: SAR in D2 Binding Assay
# Details: D2 radioligand binding, methylspiperone displacement
# Excerpt: Dopamine receptors (DARs) are involved in the etiology and/or therapy of a number of neuropsychiatric and endocrine disorders. For instance, all receptor-based antiparkinsonian drugs work via stimulating the D2 DAR subtype whereas all FDA-approved antipsychotic agents are antagonists of this receptor. […] There are three different types of allosteric modulators that we are seeking, two of which will stimulate or augment receptor signaling, allosteric agonists and potentiators, while the third, allosteric antagonists, will attenuate receptor signaling. The present primary screening assay measures compound antagonism after an EC80 addition of dopamine by tracking calcium flux in a […], inducible Hek293 Trex D2 cell line. This assay measures activity of the leads in the D2 radioligand binding assay. NIH Chemical Genomics Center [NCGC] NIH Molecular Libraries Probe Centers Network [MLPCN] MLPCN Grant: NS0676421 Assay Submitter (PI): David Sibley
# Radioligand displacement assay will be done to determine if the lead compounds are allosteric or orthosteric in nature, for interaction with the D2 receptor. Compounds will be evaluated for their ability to displace binding of methylspiperone.
# Chain of D(2) dopamine receptor (Homo sapiens) (P14416 whole entry, looked up): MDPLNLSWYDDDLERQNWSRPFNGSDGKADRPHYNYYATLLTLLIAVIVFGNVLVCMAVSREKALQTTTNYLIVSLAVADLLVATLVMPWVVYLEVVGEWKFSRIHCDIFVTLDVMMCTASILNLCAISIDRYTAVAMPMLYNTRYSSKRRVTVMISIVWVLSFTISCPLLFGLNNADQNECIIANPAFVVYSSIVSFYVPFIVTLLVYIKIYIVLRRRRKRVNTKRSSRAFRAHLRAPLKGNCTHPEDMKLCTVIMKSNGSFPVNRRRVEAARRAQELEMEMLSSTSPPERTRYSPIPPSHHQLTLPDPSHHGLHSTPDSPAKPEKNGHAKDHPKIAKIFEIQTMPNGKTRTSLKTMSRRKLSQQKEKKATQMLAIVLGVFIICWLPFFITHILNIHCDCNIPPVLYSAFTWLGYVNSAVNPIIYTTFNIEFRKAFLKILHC
row,Structure (SMILES),Ki
1,CN1C(=O)c2ccccc2[S@](=O)c2ccc(C(=O)NCCc3cccs3)cc21,100 nM (active)
